Measurements: PubChem BioAssay (NCI)
This is part of a sample that, as a whole, favours compounds with a hit. Of some 83,000 tested, about 20% had one in any assay.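 Percent growth is the endpoint: 0 to 100 indicates growth inhibition (40 means 60% inhibition), 0 means no net growth, and negative values indicate cell death.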 Unmarked numbers belong to inactive results. Calls of active or inactive are those of the source. Rule for the calls: active = growth percent below 10; inactive = the rest.

What was measured:
Assay in all cases: NCI-60 one-dose screen, 48 h (100 = growth as untreated, 0 = no growth, -100 = all killed)
Conditions in all cases: 10 µM
[1] = test system: DU-145 prostate
[2] = test system: K-562 leukemia
[3] = test system: MALME-3M melanoma
[4] = test system: MDA-MB-231 breast
[5] = test system: RXF 393 renal
[6] = test system: SF-268 CNS
[7] = test system: SF-295 CNS
[8] = test system: SF-539 CNS
[9] = test system: UACC-257 melanoma
[10] = test system: M14 melanoma

Structure (SMILES) | growth [1] | growth [2] | growth [3] | growth [4] | growth [5] | growth [6] | growth [7] | growth [8] | growth [9] | growth [10]
CCOc1cc(Br)c(C(C)NC(=O)c2cccc(OC)c2)cc1OCC (stereo not given) | 93.4% | 8.6% (active) | -9.34% (active) | 39% | 41.6% | 75.5% | 92.1% | 76.2% | -66.9% (active) | -67.2% (active)
CCc1ccc(-c2nnc(COc3ccc(-c4nc5ccc(C)cc5[nH]4)cc3OC)o2)cc1 | 48.5% | 33.1% | 9.91% (active) | 9.26% (active) | 24.4% | 55.6% | 20% | -28.2% (active) | 95.7% | 49.5%
CCOC(=O)CNC(=O)Nc1ccc(Oc2ccc(NC(=O)NCC(=O)OCC)cc2)cc1 | 112% | 105% | 102% | 108% | 91.6% | 104% | 93% | 86.7% | 96.2% | 101%
Cc1cc(O)c(C2=NN(c3ccc(S(N)(=O)=O)cc3)C(c3ccc(N(C)C)cc3)C2)c(C)c1Cl (stereo not given) | 75.2% | 25% | 157% | 103% | 93.4% | 72.1% | 6.34% (active) | 91.6% | 97.6% | 89.3%
Cc1ccc2nc(-c3ccc(OCC(=O)N=Nc4c(O)[nH]c5ccccc45)cc3)[nH]c2c1 | 73.3% | 5.23% (active) | 95.8% | 74.4% | 102% | 102% | 97.1% | 100% | 103% | 77.3%
C=C[C@]1(C)C=C2C(=O)[C@@]3(O)OC(=O)[C@@]4(CCCC(C)(C)[C@H]34)[C@@]2(O)CC1 | -99.4% (active) | 1.73% (active) | -69.6% (active) | -71.9% (active) | -97.4% (active) | -66.7% (active) | -17.2% (active) | -97.6% (active) | -93% (active) | -89% (active)
COc1ccc(Nc2nc(NCc3ccccc3)c3ccccc3n2)cc1 | 79.6% | 55.5% | 39.7% | 41% | 14.5% | 31.3% | 19.6% | 60.9% | 76.5% | 76.9%
CC(C)C[C@H](NC(=O)Cn1ccc(Nc2ccccc2)cc1=O)B(O)O | 38.9% | 39.1% | -11.7% (active) | 48.9% | -16.7% (active) | 34.2% | 37.8% | -57.7% (active) | 7.65% (active) | 31.8%
COc1ccc2nc(C)cc(Nc3ccc(Cl)cc3)c2c1 | 102% | 97.9% | 114% | 115% | 118% | 103% | 108% | 104% | 99.4% | 100%
NC(=O)C1CCCN(Cc2c[nH]c3ccccc23)C1 (stereo not given) | 106% | 97.3% | 99.7% | 99.8% | 95.2% | 96% | 92.7% | 92.9% | 96.5% | 99%
C=CCNC(=S)NN | 92.5% | 52.4% | 79.7% | 90.9% | 105% | 95.8% | 88.8% | 95.1% | 50.7% | 97.9%
COc1ccc(-c2nc(-c3nc4ccc(OC)cc4[nH]3)c3ccccn23)cc1 | 71.9% | 25.5% | 104% | 83% | 75.7% | 57.5% | 52% | 90.2% | 92.9% | 77.5%
COC(=O)c1cnc2c(c1)Oc1ccc(Cl)cc1-c1cc(C)nn1-2 | 79.6% | 95.8% | 94.8% | 35% | 89.8% | 78.9% | 92.3% | 46.1% | 107% | 95.3%
Clc1ccc(-c2nc(-c3cccs3)cn3ccnc23)cc1 | 94.7% | 26.1% | 86% | 66.5% | 86.7% | 82.8% | 81.9% | 76.7% | 70.2% | 61.5%
Nc1nc2c(ncn2C2OC3COP(=O)(O)OC4C(COP(=O)(O)OC2C3O)OC(n2cnc3c(N)ncnc32)C4O)c(=O)[nH]1 (stereo not given) | 107% | 92.5% | 106% | 114% | 114% | 102% | 96.9% | 0.807% (active) | 112% | 106%
CC(=O)[C@H]1CC[C@H]2[C@@H]3CC[C@@H]4CC=C(C=O)C[C@]4(C)[C@H]3CC[C@]12C | 98.7% | 81.9% | 96.2% | 94.3% | 112% | 92.4% | 93.2% | 92.4% | 96.2% | 89.2%
Cc1ccc(-n2c(-c3cc4c([nH]c5ccccc54)c(-c4cccc(O)c4)n3)n[nH]c2=S)cc1 | -16.6% (active) | 9.64% (active) | 41.3% | -1.15% (active) | -50.5% (active) | 9.02% (active) | -17.2% (active) | -27.3% (active) | 2.43% (active) | -40.1% (active)
COc1cc(CSc2nc3ccc(Cl)cc3c(=O)n2Cc2ccccc2)cc(OC)c1OC | 40.8% | 12.9% | 38.9% | 38.8% | 13.1% | 41% | 28.9% | 5.82% (active) | 46.5% | 35.4%
COc1cc(-c2cc(-c3cc(OC)c(OC)c(OC)c3)nc3nc(N)[nH]c(=O)c23)ccc1Oc1ccnc2cc(Cl)ccc12 | 33.9% | 10.6% | 59% | 36.7% | -13% (active) | 47.2% | 93.5% | -59.7% (active) | 66.6% | 12.6%
CCCCCCCCCCCCCCCCn1cc[n+](C)c1 | -100% (active) | 72.6% | -73.7% (active) | -93.9% (active) | -66.2% (active) | -23% (active) | -39.5% (active) | -98.6% (active) | -61.1% (active) | -77.4% (active)
Cc1nc(Nc2nc3ccccc3o2)nc(-c2cccc([N+](=O)[O-])c2)c1C(=O)Nc1ccc(F)c(Cl)c1 | 18.6% | 4.49% (active) | 6.18% (active) | -17.4% (active) | 29.4% | 11.9% | -40.7% (active) | 25.7% | -11.3% (active) | 15.6%
O=[N+]([O-])c1ccc(-c2nc(Cl)c3c(n2)CCCC3)o1 | 31.4% | 73.2% | 41.4% | 109% | 93.8% | 88.5% | 115% | 94.6% | 82.5% | 71.3%
COCCNCC(O)Cn1c2ccc(Cl)cc2c2cc(Cl)ccc21 (stereo not given) | 7.48% (active) | -17.1% (active) | -86.3% (active) | -33.1% (active) | 3.52% (active) | 7.96% (active) | -6.61% (active) | -85% (active) | -81% (active) | -87.4% (active)
CCOC(=O)C1=C(Nc2ccc(OC)cc2)C(N)=NC1=N | 44.1% | 19% | 31.9% | 67.5% | 46.7% | 60% | 54.8% | 25% | 44.9% | 27.3%
COc1cccc2c1C(=O)c1c(O)c3c(c(O)c1C2=O)C[C@@](O)(C(=O)COC(=O)c1ccccc1)C[C@@H]3OC1CC(N)C(O)C(C)O1 (stereo not given in full) | -87.6% (active) | -73.7% (active) | -88.4% (active) | -82% (active) | -80.3% (active) | -65.6% (active) | -91.2% (active) | -94.7% (active) | -91.3% (active) | -69.9% (active)
